Compound activity (PubChem BioAssay)
Sampled rows, rich in hits. Any-hit rate of the full collection: about 1.6%.
KCNQ2 inh: inhibitors of rat KCNQ2 potassium channel; O88943; CHO-K1 KCNQ2, FluxOR thallium flux, 20 min; hits give low values; B-score at 10 µM; 1.1% of 310,000 active;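 active = fluorescence ratio B-score at most minus 3 library SDs, with starting brightness B-score within 2 library SDs, cut at about -5.5 in these data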
KCNQ2 enhance: enhances the rat KCNQ2 potassium channel | O88943 | CHO-K1 KCNQ2, FluxOR thallium flux fluorescence; hits give high values | B-score at 10 µM | 0.54% of 310,000 active;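 active = fluorescence ratio B-score at least 3 SD of library B-scores, with initial fluorescence B-score within 3 of them, cut at about 5.3 in these data; same plate scores as AID 2156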;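 note: B-score of peak minus minimum over baseline fluorescence ratio after K+ and Tl+ stimulus; positive B-score means potentiation of KCNQ2 with more thallium influx and brighter signal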
Starred values were filed as active, the others as inactive; i = inactive; . = no result given.

SMILES	KCNQ2 inh	KCNQ2 enhance
Cc1ccccc1OCCC(=O)Nc1cc(S(=O)(=O)N2CCOCC2)ccc1OC(C)C	i	0.1
COC(=O)C(Cc1ccccc1)NC(=O)COc1ccc(C(C)(C)C)cc1 (configuration not stated)	-5.59*	-5.59
Cc1ccc(S(=O)(=O)N(C)C)cc1NC(=O)CCCNC(=O)c1ccc(Cl)cc1	i	1.12
OC(COc1ccc(Cl)cc1)CN1CCC(Cc2ccccc2)CC1 (configuration not stated)	i	.
COc1ccc(N2CCN(C(=O)c3oc4ccccc4c3NC(=O)Cc3ccc(OC)c(OC)c3)CC2)cc1	i	.
Cc1ccc2c(c1)N(C(=O)CCC(=O)NCc1cccc(Br)c1)CC(C)O2 (configuration not stated)	-6.99*	-6.99
COc1cccc(/C(C)=N/NS(=O)(=O)c2ccc(Cl)cc2)c1	i	1.03
CN(c1ccccc1)S(=O)(=O)c1cccc(NC(=O)CSc2ncc(C(F)(F)F)cc2Cl)c1	i	9.74*
O=C(Oc1cccnc1)c1ccco1	i	.
Nn1c(SC/C=C/c2ccccc2)nnc1-c1ccco1	i	0.02
Cc1ccc(Sc2ccc(CN3CCCCC3)cc2[N+](=O)[O-])cc1	i	.
CC1CCN(CCCNC(=O)c2ccc3c(=O)n(Cc4ccc(Cl)cc4)c(=S)[nH]c3c2)CC1	-5.88*	-5.88
Cc1ccc(C(=O)Nc2nc(-c3ccccc3)c(-c3ccccc3)o2)cc1	i	8.4*
CC1=NN(C(N)=S)C(=O)C1N=Nc1cccc2ccccc12 (configuration not stated)	i	.
Cc1ccc(-c2csc3ncn(CC(=O)O)c(=O)c23)cc1C	i	1.02
O=C(c1ccc(Cl)nc1)N1CCN(S(=O)(=O)c2ccccc2)CC1	i	.
O=[N+]([O-])c1ccc(NCc2ccc(Cl)cc2)nc1	i	0.01
CS(=O)(=O)N(CC(=O)N1CCN(Cc2ccccc2)CC1)c1cccc([N+](=O)[O-])c1	i	.
O=C(COc1ccc(Cl)cc1)NCCSCc1cccc(Cl)c1	-7.45*	-7.45
CCCCCCC1(C)NC(=S)N(c2ccccc2)N1 (configuration not stated)	i	.
CC(=O)c1ccc[n+](CC(=O)NC(C)c2ccccc2)c1 (configuration not stated)	i	.
O=C(CSC1=NS(=O)(=O)c2ccccc2N1)Nc1ccccc1F	i	0.36
Fc1cccc2sc(Nc3nc4cc5c(cc4s3)OCO5)nc12	i	6.87*
CCCCC1(CO)C(=O)N(c2ccccc2)N(c2ccccc2)C1=O	i	0.29
Cc1ccccc1C(=O)c1cccn1CC(=O)NCc1ccccc1	i	.
SMILES	KCNQ2 inh	KCNQ2 enhance
CCCC1S/C(=N/N=C/c2ccc(OC)cc2)N(Cc2ccc(OC)cc2)C1=O (configuration not stated)	i	.
COc1cccc(C(=O)N/N=c2\sc3ccccc3n2C)c1	i	2.15
CSc1nc2ncc(C(=O)O)c(N)n2n1	i	.
COc1cccc(OCc2cc(C3Nc4ccccc4C(=O)N3Cc3ccco3)ccc2OC)c1 (configuration not stated)	-5.87*	-5.87
Cc1ccccc1NC(=O)c1cc(C(=O)c2cc(Cl)ccc2O)cn(-c2ccccc2C)c1=O	-5.6*	-5.6
CCN(CC)c1ccc(NC(=O)C2=CCN(S(=O)(=O)c3ccc(F)cc3)CC2)c(C)c1	i	7.08*
COC(=O)Cc1nnc(SCC(=O)Nc2ccccc2)c2ccccc12	i	0.71
Cc1ccc(-c2noc(CN(C(=O)C(c3ccccc3)c3ccccc3)C(C)C)n2)cc1	i	.
S=C(NCc1ccccc1)N1CCN(Cc2ccc3c(c2)OCO3)CC1	i	.
N#Cc1nc(Cc2cccc3ccccc23)oc1NCCCn1ccnc1	i	0.19
CCOc1ccccc1NC(=O)c1cccc2ccccc12	-5.55*	-5.55
Cc1[nH]c2ccccc2c1C(O)CN1CCC2(CC1)OCCO2 (configuration not stated)	i	.
NC(=S)N/N=C/c1c[nH]c2ccc(OCc3ccccc3)cc12	i	.
COCCNC(=O)/C(C#N)=c1\s/c(=C\c2ccccc2OC(F)F)c(=O)n1Cc1ccccc1	i	.
CN(CCCS(=O)(=O)[O-])c1ccc(/C=C/c2ccc3ccccc3[n+]2C)cc1	i	.
Cc1ccccc1OCc1nc(C#N)c(N2CCCC2)o1	i	.
Cc1ccc(C(=O)N2c3ccc(F)cc3CCC2C)o1 (configuration not stated)	i	.
